Data reported in ChEMBL document CHEMBL3988442, “University of Dundee, Small-Polar-MMV Screening Library” (2021).

biological target: Shiga toxin 2 (Escherichia coli O157:H7) (UniProt P09385+P09386); experiment: E. coli 0.157:H7 Shiga Toxin SOP - stx2 screening assay; assay type: functional; set-up: scale not given: direction of the effect not stated beside the values; settings: 30 µM

Question: For `CCc1c(C(=O)N2CCN(CC(N)=O)CC2)cnn1C(C)(C)C`, which Percent Effect is on record?
Answer: 2.77%

Question: With `O=C(c1cc(Cl)c2c(c1)OCO2)N1CCN(c2nccs2)CC1` as the compound, how does the Percent Effect read?
Answer: -4.3%

Question: `NC(=O)c1cccc(CC2CCN(C(=O)CO)C2)c1` (stereo unspecified) was tested. Which Percent Effect did it give?
Answer: -19.3%

Question: `CC(C)c1nnc2n1CCN(C(=O)c1ccc(CN(C)C)cc1)C2` was tested. Which Percent Effect did it give?
Answer: 17.3%

Question: For `COc1ccc(OC)c(CNCCc2cc(F)cc3c2OCOC3)c1`, which Percent Effect is on record?
Answer: 7.51%

Question: `CCCc1nc(C)cc(N2CCC3(CCC(=O)N(CCOC)C3)CC2)n1` was tested. Which Percent Effect did it give?
Answer: -2.13%
